Where “and” joins values, the source holds several entries; their conditions need not be identical. Equal entries are not always repeated. Records with an inconclusive call do not appear. A call without a number means that no potency is given here. Unmarked numbers belong to inactive results. Calls of active or inactive are those of the source. Unless noted, the call rests on the fitted dose curve.
Potency means the concentration at half of the fitted maximal effect.

Progesterone receptor (Homo sapiens), sequence (P06401 whole entry, looked up): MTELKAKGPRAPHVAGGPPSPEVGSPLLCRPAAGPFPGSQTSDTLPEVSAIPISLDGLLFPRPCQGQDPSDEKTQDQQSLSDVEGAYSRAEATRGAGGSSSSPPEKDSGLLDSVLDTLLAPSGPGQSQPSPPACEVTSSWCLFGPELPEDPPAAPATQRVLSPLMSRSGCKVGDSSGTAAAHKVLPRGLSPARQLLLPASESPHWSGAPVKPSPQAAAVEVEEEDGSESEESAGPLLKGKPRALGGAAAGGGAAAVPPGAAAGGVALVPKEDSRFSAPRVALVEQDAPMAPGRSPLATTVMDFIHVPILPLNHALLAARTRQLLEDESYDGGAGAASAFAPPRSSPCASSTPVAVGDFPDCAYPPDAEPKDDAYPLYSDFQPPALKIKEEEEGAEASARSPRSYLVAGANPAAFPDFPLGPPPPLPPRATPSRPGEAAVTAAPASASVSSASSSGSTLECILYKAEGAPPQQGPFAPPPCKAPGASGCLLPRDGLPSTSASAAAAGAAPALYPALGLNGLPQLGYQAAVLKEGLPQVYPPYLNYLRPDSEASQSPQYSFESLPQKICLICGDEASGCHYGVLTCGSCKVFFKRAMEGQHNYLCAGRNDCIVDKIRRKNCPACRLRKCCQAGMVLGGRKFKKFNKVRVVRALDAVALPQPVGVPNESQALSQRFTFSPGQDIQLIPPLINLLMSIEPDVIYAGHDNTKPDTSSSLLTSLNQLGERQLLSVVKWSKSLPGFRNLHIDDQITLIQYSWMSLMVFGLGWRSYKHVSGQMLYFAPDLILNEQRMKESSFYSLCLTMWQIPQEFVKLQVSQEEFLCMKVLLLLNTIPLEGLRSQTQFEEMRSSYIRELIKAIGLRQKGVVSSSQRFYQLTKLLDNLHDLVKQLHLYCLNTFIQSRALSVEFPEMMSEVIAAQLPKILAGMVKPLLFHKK

One assay has as its target Progesterone receptor (Homo sapiens) (UniProt P06401). Put plainly: qHTS assay to identify small molecule agonists of the progesterone receptor (PR) signaling pathway (AID 1346784). Further: nearly all actives have a fitted effect of over 30% in size. The following applies: PR-UAS-bla HEK293T, beta-lactamase FRET ratio, 16 h; series mostly up to 92.4 µM. The method in brief: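 Seed PR-UAS-bla HEK 293T cells (2% charcoal-stripped FBS), incubate 6 hr at 37C; add compounds in DMSO, 16 hr at 37C; add LiveBLAzer B/G substrate, 2 hr RT; read fluorescence intensity.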
For orientation: Quantitative high-throughput screening tests each substance at several concentrations.
`CC(C)(C)c1ccc(O)c(O)c1`: the Potency entry is “inactive”.

As for `Oc1ccc(C2CNCCc3c2cc(O)c(O)c3Cl)cc1` (stereo not given), the Potency entry is “inactive”.

On to `CCOC(C)(C)C`, for which the Potency result is “inactive”.

Take `CC(=O)Nc1c(I)cc(I)c(C(=O)O)c1I`: the Potency entry is “inactive”.

With `N=C(N)c1ccccc1`, the Potency result was “inactive”.

`Cc1cnc(NS(=O)(=O)c2ccc(N)cc2)nc1`: the Potency result was “inactive”.

`COc1cc(C(=O)N2CCCCCCC2)cc(OC)c1OC`: the Potency entry was “inactive”.

Turning to `NS(=O)(=O)c1ccc(C(=O)O)cc1`, the Potency result is “inactive”.

Take `CC(NC(CCc1ccccc1)C(=O)O)C(=O)N1C(=O)N(C)CC1C(=O)O` (stereo not given): the Potency entry was “inactive”.

As for `N#Cc1ccc(C2CCCc3cncn32)cc1` (stereo not given), the Potency entry is “inactive”.

Consider `Cc1ccc(Cl)cc1Cl`, for which the Potency entry is “inactive”.

On to `COCCc1ccc(OCC(O)CNC(C)C)cc1` (stereo not given), for which the Potency result is “inactive”.

Turning to `CCCC(=O)O[C@]1(C(=O)CO)CC[C@H]2[C@@H]3CCC4=CC(=O)CC[C@]4(C)[C@H]3[C@@H](O)C[C@@]21C`, the Potency was 841 nM (active).

With `CCOC(=O)c1cccc(N)c1`, the Potency entry was “inactive”.

Turning to `CCN(CC)CCOCCOC(=O)C1(c2ccccc2)CCCC1`, the Potency result is “inactive”.

With `CCCN(CCC)CCc1cccc2c1CC(=O)N2`, the Potency entry was “inactive”.

As for `NC(=O)c1cn(Cc2c(F)cccc2F)nn1`, the Potency entry was “inactive”.

As to `CC(C)CNCC(C)C`, the Potency entry was “inactive”.

For `O=c1n(CCO)c(=O)n(CCO)c(=O)n1CCO`, the Potency entry is “inactive”.

For `NS(=O)(=O)c1cc(C(=O)O)cc(N2CCCC2)c1Oc1ccccc1`, the Potency result was “inactive”.

`CN1CC(=O)NC1=N`: the Potency entry was “inactive”.

As to `CCCCCCOC(=O)CCCCC(=O)OCCCCCC`, the Potency result is “inactive”.

For `COc1c(N2C[C@@H]3CCCN[C@@H]3C2)c(F)cc2c(=O)c(C(=O)O)cn(C3CC3)c12`, the Potency entry is “inactive”.

On to `CO[C@]12C[C@@H](COC(=O)c3cncc(Br)c3)CN(C)[C@@H]1Cc1cn(C)c3cccc2c13`, for which the Potency result is “inactive”.

Take `CC(C)(O)C#CC(C)(C)O`: the Potency result was “inactive”.

On to `COc1ccc(CCN(C)CCCC(C#N)(c2cc(OC)c(OC)c(OC)c2)C(C)C)cc1OC` (stereo not given), for which the Potency entry is “inactive”.

On to `NC(=O)Nc1ccccc1`, for which the Potency result is “inactive”.

For `N=c1nc(N2CCCCC2)cc(N)n1O`, the Potency result was “inactive”.

`CCC(C)S` (stereo not given): the activation was -0.0244% [at 3.27 µM].

For the compound `CCN1CCC[C@H]1CNC(=O)c1c(O)c(Cl)cc(Cl)c1OC`, the Potency result is “inactive”.

`CCc1cccc2c(CCO)c[nH]c12`: the Potency result was “inactive”.

On to `NS(=O)(=O)c1cc2c(cc1Cl)NC(C1CC3C=CC1C3)NS2(=O)=O` (stereo not given), for which the Potency entry was “inactive”.

For `O=C(O)CCCc1ccccc1`, the Potency result is “inactive”.

In the case of `Cn1cc(S(C)=O)c(=O)c2ccc(F)cc21` (stereo not given), the Potency entry is “inactive”.

As to `CC(=O)OCC(CCn1cnc2cnc(N)nc21)COC(C)=O`, the Potency entry is “inactive”.

Another assay has the same target. Kind of assay: qHTS assay to identify small molecule antagonists of the progesterone receptor (PR) signaling pathway (AID 1346795; active means well fitted inhibition curve with a large enough effect in the signal ratio in the repeat runs, not every such curve was filed as active; the % refers to the signal ratio). As to conditions: PR-UAS-bla HEK293T, beta-lactamase FRET ratio, 16 h; series mostly up to 42.5 µM. Summed up: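 Screening used a GripTite HEK293T line with PR-responsive UAS-beta-lactamase. Cells were challenged with compound in the presence of 1 nM R5020 final for 16 hr at 37C; B/G FRET substrate, 2 hr room temperature, fluorescence.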
Turning to `CC(C)(C)c1ccc(O)c(O)c1`, the Potency was 50.2 µM (active) and 44.5 µM (active).

Turning to `Oc1ccc(C2CNCCc3c2cc(O)c(O)c3Cl)cc1` (stereo not given), the Potency result is “inactive”.

On to `CCOC(C)(C)C`, for which the Potency entry is “inactive”.

Consider `CC(=O)Nc1c(I)cc(I)c(C(=O)O)c1I`, for which the Potency entry was “inactive”.

As to `N=C(N)c1ccccc1`, the Potency result is “inactive”.

Turning to `Cc1cnc(NS(=O)(=O)c2ccc(N)cc2)nc1`, the Potency entry is “inactive”.

Take `COc1cc(C(=O)N2CCCCCCC2)cc(OC)c1OC`: the Potency result was “inactive”.

Turning to `NS(=O)(=O)c1ccc(C(=O)O)cc1`, the Potency entry is “inactive”.

Regarding `CC(NC(CCc1ccccc1)C(=O)O)C(=O)N1C(=O)N(C)CC1C(=O)O` (stereo not given), the Potency result is “inactive”.

For the compound `N#Cc1ccc(C2CCCc3cncn32)cc1` (stereo not given), the Potency entry was “inactive”.

Consider `Cc1ccc(Cl)cc1Cl`, for which the Potency entry was “inactive”.

Consider `COCCc1ccc(OCC(O)CNC(C)C)cc1` (stereo not given), for which the Potency result is “inactive”.

With `CCCC(=O)O[C@]1(C(=O)CO)CC[C@H]2[C@@H]3CCC4=CC(=O)CC[C@]4(C)[C@H]3[C@@H](O)C[C@@]21C`, the Potency entry was “inactive”.

On to `CCOC(=O)c1cccc(N)c1`, for which the Potency result is “inactive”.

As to `CCN(CC)CCOCCOC(=O)C1(c2ccccc2)CCCC1`, the Potency result is “inactive”.

For the compound `CCCN(CCC)CCc1cccc2c1CC(=O)N2`, the Potency entry was “inactive”.

As for `NC(=O)c1cn(Cc2c(F)cccc2F)nn1`, the Potency result is “inactive”.

`CC(C)CNCC(C)C`: the Potency entry is “inactive”.

On to `O=c1n(CCO)c(=O)n(CCO)c(=O)n1CCO`, for which the Potency result is “inactive”.

As to `NS(=O)(=O)c1cc(C(=O)O)cc(N2CCCC2)c1Oc1ccccc1`, the Potency result was “inactive”.

As for `CN1CC(=O)NC1=N`, the Potency entry was “inactive”.

For `CCCCCCOC(=O)CCCCC(=O)OCCCCCC`, the Potency entry was “inactive”.

With `COc1c(N2C[C@@H]3CCCN[C@@H]3C2)c(F)cc2c(=O)c(C(=O)O)cn(C3CC3)c12`, the Potency entry is “inactive”.

For `CO[C@]12C[C@@H](COC(=O)c3cncc(Br)c3)CN(C)[C@@H]1Cc1cn(C)c3cccc2c13`, the Potency entry is “inactive”.

`CC(C)(O)C#CC(C)(C)O`: the Potency result was “inactive”.

For `COc1ccc(CCN(C)CCCC(C#N)(c2cc(OC)c(OC)c(OC)c2)C(C)C)cc1OC` (stereo not given), the Potency entry was “inactive”.

As for `NC(=O)Nc1ccccc1`, the Potency entry is “inactive”.

Take `N=c1nc(N2CCCCC2)cc(N)n1O`: the Potency entry was “inactive”.

For `CCC(C)S` (stereo not given), the activity change, negative = inhibition is 8.27% [at 3.27 µM].

On to `CCN1CCC[C@H]1CNC(=O)c1c(O)c(Cl)cc(Cl)c1OC`, for which the Potency result was “inactive”.

For the compound `CCc1cccc2c(CCO)c[nH]c12`, the Potency result was “inactive”.

`NS(=O)(=O)c1cc2c(cc1Cl)NC(C1CC3C=CC1C3)NS2(=O)=O` (stereo not given): the Potency result was “inactive”.

For the compound `O=C(O)CCCc1ccccc1`, the Potency result was “inactive”.

For the compound `Cn1cc(S(C)=O)c(=O)c2ccc(F)cc21` (stereo not given), the Potency entry is “inactive”.

With `CC(=O)OCC(CCn1cnc2cnc(N)nc21)COC(C)=O`, the Potency entry is “inactive”.

(Values after PubChem BioAssay (Tox21).)
